The source of these data is the supplement of paper PMC4894684.

Molecules are shown by their SMILES. Counter-ions that a name gives are not always drawn. ± gives the standard deviation of the averaged measurements.

The test system of the test is Toxoplasma gondii RH (in HFF). The test is described as follows: parasite growth relative to the screen mean (all compounds = 100%); higher = less inhibition of parasite growth. As to conditions: 5 µM; 72 h; oxygen 21 %. The gist of the method:
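Each value is parasite growth expressed against the screen mean, averaged over two screens, where the mean of all compounds = 100%. The screen used 5 µM final compound on confluent human foreskin fibroblasts infected with RH β-Gal–GFP Toxoplasma (MOI 1:5) within 2 h and grown 72 h at 21% O2. Parasite number was measured by a CPRG β-Gal assay against in-plate standard curves.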
Compound `O=C(CCCN1CCC2(CC1)C(=O)NCN2c1ccccc1)c1ccc(F)cc1` [Spiperone hydrochloride] showed a parasite growth of 99.8 ± 36%.
As for `O=C1CSC(c2ccccc2Cl)c2cc(Cl)ccc2N1` (stereo not drawn), the figure is 153 ± 4.7%; as for `N[C@@H](Cn1oc(=O)[nH]c1=O)C(=O)O` [L-Quisqualic acid], 99 ± 20%.
